Inconclusive results are not listed. A call without a number means that no potency is given here. Activity calls are given as the source filed them. Calls come from the whole dose curve; as a rule, active = well fitted cell-killing curve with a large enough effect; inconclusive = small, poorly fitted or top-dose-only effect, or effect the other way; inactive = flat fitted curve, though single readings scatter.
Assay: S16 Schwann cell viability assay (CellTiter-Glo assay) (AID 624031); note: nearly all actives have a fitted effect of over 70% in size
Details: S16 rat Schwann cells viability, 24 h; series mostly up to 57.5 µM
Method in brief: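 Native S16 Schwann cells (rat), serum-containing medium, overnight attachment then 24 h drug exposure at 37 °C/5% CO2. CellTiter-Glo ATP signal; normalized to cell-free and vehicle wells.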
Potency is the fitted concentration of half-maximal effect.

Row | Compound | Potency
1 | O=c1cc[nH]c(=O)[nH]1 | inactive
2 | O=c1cc(CO)occ1O | inactive
3 | CC(C)(C)C(=O)NCCCC(=O)O | inactive
4 | O=C1OC(OC(=O)c2cccnc2Nc2cccc(C(F)(F)F)c2)c2ccccc21 (centres undefined) | inactive
5 | NCC(=O)CCC(=O)O | inactive
6 | Cc1cccc(C)c1NC(=O)CN(CC(=O)O)CC(=O)O | inactive
7 | NC(=O)NC(=O)Cc1ccccc1 | inactive
8 | O=C(O)CC(O)C(=O)O (centres undefined) | inactive
9 | CSc1ccc2c(c1)C(N1CCN(C)CC1)Cc1ccccc1S2 (centres undefined) | 12.8 µM (active)
10 | CC(=O)NC(Cc1ccccc1)C(=O)O (centres undefined) | inactive
11 | Cc1cc2c(cc1S(N)(=O)=O)S(=O)(=O)CCC2 | inactive
12 | CCN(CC)CCSC(=O)C(c1ccccc1)c1ccccc1 | inactive
13 | CN(C)CCN(Cc1ccccc1)c1ccccn1 | inactive
14 | NC(CSCC(=O)O)C(=O)O (centres undefined) | inactive
15 | COc1cc(C(=O)N2CCOCC2)cc(OC)c1OC | inactive
16 | CCCCCCCCCCCCCCCCCCOCC(O)CO (centres undefined) | inactive
17 | Cc1cc(O)cc2c1O[C@](C)(CCC[C@H](C)CCC[C@H](C)CCCC(C)C)CC2 | inactive
18 | Oc1cn2c(n1)Nc1ccc(Cl)c(Cl)c1C2 | inactive
19 | O=C(O)[C@@H]1CSCN1 | inactive
20 | C#CCN(C)Cc1ccccc1 | inactive
21 | CCC(=O)Nc1ccc(O)cc1 | inactive
22 | CC1(C)CO[C@@H](CC(=O)O)CN1 | inactive
23 | CN1CCCCC1CCN1c2ccccc2Sc2ccc(S(C)=O)cc21 (centres undefined) | inactive
24 | CCOc1ccc2ccccc2c1C(=O)N[C@@H]1C(=O)N2[C@@H]1SC(C)(C)[C@@H]2C(=O)O | inactive
